Test results from ChEMBL document CHEMBL1157539, “Thousands of chemical starting points for antimalarial lead identification” (Nature, 2010).

System: Plasmodium falciparum
Test: GSK_TCMDC: Inhibition of Plasmodium falciparum 3D7 in whole red blood cells, using parasite LDH activity as an index of growth. Test compounds present at 2uM
Type: functional

Q: Which Inhibition does the source give for `COc1cc2nc(N3CCC(CNC(=O)c4cc(Br)c(Br)s4)CC3)nc(N)c2cc1OC.O=C(O)C(F)(F)F` here?
A: 100%

Q: Which Inhibition does the source give for `O=C(c1ccc(OCCn2ccnc2)cc1)N1CCC(c2ccc(Br)cc2)C1` (stereo unspecified) here?
A: 100%

Q: For `N#Cc1cccc(COC(=O)C2=C(COc3ccccc3Cl)NC(=O)NC2c2c[nH]c3cnccc23)c1` (stereo unspecified), which Inhibition is on record?
A: 99%

Q: Which Inhibition does the source give for `CC(=O)Nc1ccc(CN2CCC(CNC(=O)c3cc(-c4cccc(Cl)c4)cs3)C2)cc1.O=C(O)C(F)(F)F` (stereo unspecified) here?
A: 91%

Q: For `O=C(Nc1ccc(-c2cccc(-c3nc4ccccc4[nH]3)c2)cc1)Nc1ccsc1`, which Inhibition is on record?
A: 100%

Q: How did the Inhibition turn out when `CCC(C)c1ccc(NC(=O)Nc2ccnc3ccccc23)cc1.Cl` (stereo unspecified) was run?
A: 98%

Q: How did the Inhibition turn out when `CCN(CC)CC#Cc1ccc2[nH]c(C)c(Cl)c(=O)c2c1` was run?
A: 96%

Q: How did the Inhibition turn out when `Cc1cccc(-n2nc(C)c3c2NC(=O)CC3C(=O)c2ccc(Cl)s2)c1` (stereo unspecified) was run?
A: 92%

Q: With `Cc1nc2ccc(-c3nc4cc(N)ccc4[nH]3)cc2[nH]1` as the molecule, how does the Inhibition read?
A: 94%

Q: How did the Inhibition turn out when `CCCNCc1ccc(-c2ccc(CN(CCOC)C(=O)c3ccco3)cc2)nc1.O=C(O)C(F)(F)F` was run?
A: 91%

Q: With `Clc1ccccc1CN1CCC(NCc2cccc(-n3ccnc3)c2)CC1.O=C(O)C(F)(F)F` as the molecule, how does the Inhibition read?
A: 100%

Q: For `COc1ccc2nccc([C@@H](O)CN3CCC(NC(=O)C(c4ccsc4)N4CCN(c5ccccc5OC)CC4)CC3)c2c1` (stereo partly specified), which Inhibition is on record?
A: 95%

Q: `Cc1ccc(-c2cc(C(=O)Nc3ccc(S(=O)(=O)N4CCCC(C)C4)cc3)[nH]n2)c(O)c1` (stereo unspecified) was tested. Which Inhibition did it give?
A: 100%

Q: Which Inhibition does the source give for `Oc1cccc2ccc(Nc3ccccn3)nc12` here?
A: 99%

Q: Which Inhibition does the source give for `CC[C@H]1CN(Cc2cccc(O)c2)CC[C@H]1CCCc1ccnc2ccc(O)cc12` here?
A: 100%

Q: How did the Inhibition turn out when `CCc1c(CCNCC/C=C/CCNCCc2ccc(OC)c(OC)c2CC)ccc(OC)c1OC.Cl` was run?
A: 100%

Q: `O=[N+]([O-])c1cccc(/C=N/Nc2ccnc3ccc(C(F)(F)F)cc23)c1` was tested. Which Inhibition did it give?
A: 96%

Q: Which Inhibition does the source give for `Cc1nc(C)c(CC(=O)Nc2ccc(-c3cccc(-c4nc5cccc(C)c5[nH]4)c3)cc2)s1` here?
A: 100%

Q: For `O=C(O)C(F)(F)F.OCCN1CCN(Cc2cccc(-c3ccc(-c4nc5cc(C(F)(F)F)ccc5[nH]4)cc3)c2)CC1`, which Inhibition is on record?
A: 100%

Q: `CC(C)(C)OC(=O)c1c(NC(=O)/C=C/c2ccc(O)c(O)c2)sc2c1CCCC2` was tested. Which Inhibition did it give?
A: 97%

Q: How did the Inhibition turn out when `Cn1cncc1C(=O)Nc1cccc(-c2ccc(-c3nc4cc(C(F)(F)F)ccc4[nH]3)cc2)c1` was run?
A: 97%

Q: For `CN1CCC(C(=O)Nc2cccc(-c3cccc(-c4nc5cc(F)ccc5[nH]4)c3)c2)CC1`, which Inhibition is on record?
A: 100%

Q: For `COc1ccc(Cn2c(Nc3cccc(C(F)(F)F)c3)nc3cc(C(=O)NC(C)C)cnc32)cc1Cl`, which Inhibition is on record?
A: 85%

Q: `O=C(Nc1nc2cc(S(=O)(=O)NCCc3ccc(F)cc3)ccc2n1CCCn1ccnc1)c1ccc(Cl)cc1.O=C(O)C(F)(F)F` was tested. Which Inhibition did it give?
A: 100%

Q: `Cc1ccc2cc(NC(=O)c3cccc(C(=O)Nc4ccc5nc(C)ccc5c4)n3)ccc2n1` was tested. Which Inhibition did it give?
A: 92%

Q: With `CCc1cn2c3c(cc(C(=O)N[C@@H](Cc4ccccc4)[C@H](O)CNC4CCOCC4)cc13)N(C(C)C)S(=O)(=O)CC2.O=CO` as the molecule, how does the Inhibition read?
A: 98%

System: Plasmodium falciparum
Test: GSK_TCMDC: Inhibition of Plasmodium falciparum Dd2 in whole red blood cells, using parasite LDH activity as an index of growth. Test compounds present at 2uM
Type: functional

Q: With `CCc1cn2c3c(cc(C(=O)N[C@@H](Cc4cc(F)cc(F)c4)[C@H](O)CNC4CCCCC4)cc13)N(C)S(=O)(=O)CC2.O=CO` as the molecule, how does the Inhibition read?
A: 99%

Q: With `COc1cc(OC)cc(-c2nnc(Sc3ccc(C#N)c([N+](=O)[O-])c3)n2C)c1` as the molecule, how does the Inhibition read?
A: 77%

Q: With `CCn1c(-c2nc(-c3ccc4c(c3)OCO4)cnc2N)nc2cnccc21` as the molecule, how does the Inhibition read?
A: 98%

Q: With `CCN1CCN(c2cc(C)c3cc(NC(=O)c4ccc(N(CC)CC)cc4)ccc3n2)CC1` as the molecule, how does the Inhibition read?
A: 41%

Q: With `CCOc1cc(C(=O)NCc2cc(Cl)cc(Cl)c2)ccc1-c1nc2cc(Cl)ccc2[nH]1` as the molecule, how does the Inhibition read?
A: 5%

Q: With `CC1=C(C(=O)OCCOCc2ccccc2)C(c2ccccc2C(F)(F)F)C(C(=O)OCCOCc2ccccc2)=C(C)N1` as the molecule, how does the Inhibition read?
A: 87%

Q: For `CCCNC(=O)C1CCN(C(c2ccc(Cl)cc2)c2ccc(Cl)cc2)CC1`, which Inhibition is on record?
A: 96%

Q: With `c1ccc(-c2ccc(-c3nc4ccccc4[nH]3)cc2)cc1` as the molecule, how does the Inhibition read?
A: 83%

Q: How did the Inhibition turn out when `Cc1ccc(Cn2ncc(N3CCC(N)CC3)c(Cl)c2=O)cc1NC(=O)Nc1ccc(-c2ccccc2)cc1.O=C(O)C(F)(F)F` was run?
A: 25%

Q: With `O=C(C1COc2ccccc2O1)N(CCCn1ccnc1)Cc1csc(-c2ccc(CNCc3ccccc3)cc2)n1.O=C(O)C(F)(F)F` (stereo unspecified) as the molecule, how does the Inhibition read?
A: 18%

Q: For `CCCCCCc1cnc2nc(N)nc(N)c2c1C`, which Inhibition is on record?
A: 20%

Q: For `O=C(O)C(F)(F)F.OC1CCCN(Cc2cccc(-c3ccc(-c4nc5ccccc5[nH]4)cc3)c2)C1` (stereo unspecified), which Inhibition is on record?
A: 16%

Q: For `Cc1ccc(C(NC(=O)Cc2ccccc2)c2ccc3cccnc3c2O)cc1` (stereo unspecified), which Inhibition is on record?
A: 77%

Q: For `CCOc1ccc2nc3cc(NC(=O)c4ccco4)ccc3c(N)c2c1`, which Inhibition is on record?
A: 56%

Q: For `COc1cc2nc(N3CCC(CNC(=O)c4cc(Br)c(Br)s4)CC3)nc(N)c2cc1OC.O=C(O)C(F)(F)F`, which Inhibition is on record?
A: 97%

Q: Which Inhibition does the source give for `O=C(c1ccc(OCCn2ccnc2)cc1)N1CCC(c2ccc(Br)cc2)C1` (stereo unspecified) here?
A: 99%

Q: For `N#Cc1cccc(COC(=O)C2=C(COc3ccccc3Cl)NC(=O)NC2c2c[nH]c3cnccc23)c1` (stereo unspecified), which Inhibition is on record?
A: 0%

Q: For `CC(=O)Nc1ccc(CN2CCC(CNC(=O)c3cc(-c4cccc(Cl)c4)cs3)C2)cc1.O=C(O)C(F)(F)F` (stereo unspecified), which Inhibition is on record?
A: 1%

Q: For `O=C(Nc1ccc(-c2cccc(-c3nc4ccccc4[nH]3)c2)cc1)Nc1ccsc1`, which Inhibition is on record?
A: 90%

Q: For `CCC(C)c1ccc(NC(=O)Nc2ccnc3ccccc23)cc1.Cl` (stereo unspecified), which Inhibition is on record?
A: 42%

Q: How did the Inhibition turn out when `CCN(CC)CC#Cc1ccc2[nH]c(C)c(Cl)c(=O)c2c1` was run?
A: 95%

Q: `Cc1cccc(-n2nc(C)c3c2NC(=O)CC3C(=O)c2ccc(Cl)s2)c1` (stereo unspecified) was tested. Which Inhibition did it give?
A: 85%

Q: How did the Inhibition turn out when `Cc1nc2ccc(-c3nc4cc(N)ccc4[nH]3)cc2[nH]1` was run?
A: 80%

Q: `CCCNCc1ccc(-c2ccc(CN(CCOC)C(=O)c3ccco3)cc2)nc1.O=C(O)C(F)(F)F` was tested. Which Inhibition did it give?
A: 21%

Q: For `Clc1ccccc1CN1CCC(NCc2cccc(-n3ccnc3)c2)CC1.O=C(O)C(F)(F)F`, which Inhibition is on record?
A: 43%

Q: For `COc1ccc2nccc([C@@H](O)CN3CCC(NC(=O)C(c4ccsc4)N4CCN(c5ccccc5OC)CC4)CC3)c2c1` (stereo partly specified), which Inhibition is on record?
A: 50%

Q: How did the Inhibition turn out when `Cc1ccc(-c2cc(C(=O)Nc3ccc(S(=O)(=O)N4CCCC(C)C4)cc3)[nH]n2)c(O)c1` (stereo unspecified) was run?
A: 99%

Q: For `Oc1cccc2ccc(Nc3ccccn3)nc12`, which Inhibition is on record?
A: 93%

Q: With `CC[C@H]1CN(Cc2cccc(O)c2)CC[C@H]1CCCc1ccnc2ccc(O)cc12` as the molecule, how does the Inhibition read?
A: 98%

Q: Which Inhibition does the source give for `CCc1c(CCNCC/C=C/CCNCCc2ccc(OC)c(OC)c2CC)ccc(OC)c1OC.Cl` here?
A: 7%

Q: `O=[N+]([O-])c1cccc(/C=N/Nc2ccnc3ccc(C(F)(F)F)cc23)c1` was tested. Which Inhibition did it give?
A: 35%

Q: `Cc1nc(C)c(CC(=O)Nc2ccc(-c3cccc(-c4nc5cccc(C)c5[nH]4)c3)cc2)s1` was tested. Which Inhibition did it give?
A: 38%

Q: How did the Inhibition turn out when `O=C(O)C(F)(F)F.OCCN1CCN(Cc2cccc(-c3ccc(-c4nc5cc(C(F)(F)F)ccc5[nH]4)cc3)c2)CC1` was run?
A: 85%

Q: Which Inhibition does the source give for `CC(C)(C)OC(=O)c1c(NC(=O)/C=C/c2ccc(O)c(O)c2)sc2c1CCCC2` here?
A: 77%

Q: With `Cn1cncc1C(=O)Nc1cccc(-c2ccc(-c3nc4cc(C(F)(F)F)ccc4[nH]3)cc2)c1` as the molecule, how does the Inhibition read?
A: 98%

Q: For `CN1CCC(C(=O)Nc2cccc(-c3cccc(-c4nc5cc(F)ccc5[nH]4)c3)c2)CC1`, which Inhibition is on record?
A: 27%

Q: How did the Inhibition turn out when `COc1ccc(Cn2c(Nc3cccc(C(F)(F)F)c3)nc3cc(C(=O)NC(C)C)cnc32)cc1Cl` was run?
A: 81%

Q: For `O=C(Nc1nc2cc(S(=O)(=O)NCCc3ccc(F)cc3)ccc2n1CCCn1ccnc1)c1ccc(Cl)cc1.O=C(O)C(F)(F)F`, which Inhibition is on record?
A: 55%

Q: With `Cc1ccc2cc(NC(=O)c3cccc(C(=O)Nc4ccc5nc(C)ccc5c4)n3)ccc2n1` as the molecule, how does the Inhibition read?
A: 23%

Q: `CCc1cn2c3c(cc(C(=O)N[C@@H](Cc4ccccc4)[C@H](O)CNC4CCOCC4)cc13)N(C(C)C)S(=O)(=O)CC2.O=CO` was tested. Which Inhibition did it give?
A: 99%
